These results are taken from PubChem BioAssay (NCATS).

SMILES strings stand for the structures. Where “and” joins values, the source holds several entries; their conditions need not be identical. Equal entries are not always repeated. Records with an inconclusive call do not appear. A call without a number means that no potency is given here. Calls of active or inactive are those of the source. Calls follow the shape of the dose curve; as a rule, active = well fitted curve in the direction sought with a large enough effect; inconclusive = small, poorly fitted or top-dose-only effect, or another doubt; inactive = no such curve, though single readings can be large; an effect the other way counts as inactive or inconclusive.
Potency is read from the fitted curve at half-maximal effect.

One test in a line: qHTS of pediatric cancer cell lines to identify multiple opportunities for drug repurposing: Primary screen for SK-N-MC cells (AID 1347093). Particulars: SK-N-MC viability, CellTiter-Glo luminescence, 48 h; series mostly up to 46 µM. Summed up: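 Metabolically active cells were quantified by ATP-dependent luminescence (CellTiter-Glo, 15 min at room temperature) following 48 h treatment. Cells had been plated at 500-1,000 per well and settled for 5 h beforehand.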
As to `CC(C)(C)NCC(O)c1cc(Cl)c(N)c(Cl)c1` (configuration not stated), the Potency result is “inactive”.

For the compound `CC[C@@H](CO)NC(=O)[C@@H]1C=C2c3cccc4[nH]cc(c34)C[C@H]2N(C)C1`, the Potency entry is “inactive”.

`NP(N)(=O)NC(=O)c1ccc(F)cc1`: the Potency result was “inactive”.

`CCN(CC)CCOC(=O)C(O)(c1ccccc1)c1ccccc1`: the Potency entry is “inactive”.

In the case of `Cc1cccc(C)c1NC(=O)CN1CCCC1=O`, the Potency entry was “inactive”.

Take `CN1C(=S)CN=C(c2ccccc2)c2cc(Cl)ccc21`: the Potency result is “inactive”.

Consider `N[C@@H]1C[C@H]1c1ccccc1`, for which the Potency entry is “inactive”.

In the case of `CC[N+](CC)(CC)CC`, the Potency entry is “inactive”.

Take `Fc1ccc(C(OCCN2CCN(CCCc3ccccc3)CC2)c2ccc(F)cc2)cc1`: the Potency is 9.35 µM (active) and 10.6 µM (active).

In the case of `CCCC1CCCCN1` (configuration not stated), the Potency entry is “inactive”.

For `C#CCOC(C(=O)OCCN(C)C)(c1ccccc1)c1ccccc1`, the Potency result is “inactive”.

`CN(C)CCc1ccc(O)cc1`: the Potency result is “inactive”.

For the compound `CCN(C(C)=O)c1cccc(-c2ccnc3c(C#N)cnn23)c1`, the Potency result is “inactive”.

As for `CC(=O)Nc1cc([As](=O)(O)O)ccc1O`, the Potency result was “inactive”.

As to `NCC1(CC(=O)O)CCCCC1`, the Potency entry is “inactive”.

A further test can be described thus: qHTS of pediatric cancer cell lines to identify multiple opportunities for drug repurposing: Primary screen for BT-37 cells (AID 1347094). As to conditions: BT-37 viability, CellTiter-Glo luminescence, 48 h; series mostly up to 57.3 µM. Summed up:
(§1)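 Viability was measured as metabolically active cells after 48 hours of treatment, read by CellTiter-Glo luminescence. Compounds were tested at multiple final concentrations, giving concentration-response curves.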
For the compound `NN=C(N)N`, the Potency result was “inactive”.

Regarding `CN1CCN(C(=O)O[C@H]2c3nccnc3C(=O)N2c2ccc(Cl)cn2)CC1`, the Potency entry was “inactive”.

In the case of `CC1NCCOC1c1ccccc1` (configuration not stated), the Potency result was “inactive”.

Take `CC(C)=CC1C(C(=O)OCc2cccc(Oc3ccccc3)c2)C1(C)C` (configuration not stated): the Potency entry was “inactive”.

Take `NCCc1cc(O)c(O)cc1O`: the Potency result is “inactive”.

In the case of `CCN(CC)C(=O)N[C@@H]1C=C2c3cccc4[nH]cc(c34)C[C@@H]2N(C)C1`, the Potency entry is “inactive”.

As to `CCCC(C)(COC(N)=O)COC(=O)NC(C)C` (configuration not stated), the Potency entry was “inactive”.

For the compound `O=[N+]([O-])c1cc([As](=O)(O)O)ccc1O`, the Potency entry was “inactive”.

As to `COc1ccc(C(=O)c2c(C)n(CCN3CCOCC3)c3ccccc23)cc1`, the Potency entry was “inactive”.

`CCC(C(N)=O)N1CCCC1=O` (configuration not stated): the Potency entry was “inactive”.

`C=C1CC[C@@]2(O)[C@H]3Cc4ccc(O)c5c4[C@@]2(CCN3CC2CC2)[C@H]1O5`: the Potency result was “inactive”.

Regarding `Nc1ccncc1`, the Potency result was “inactive”.

As to `CC(C)NCC(O)c1ccccc1Cl` (configuration not stated), the Potency result was “inactive”.

For the compound `CCCN1CCC[C@@H]2Cc3nc(N)ncc3C[C@H]21`, the Potency entry was “inactive”.

Regarding `N[C@@H](Cc1ccc(N(CCCl)CCCl)cc1)C(=O)O`, the Potency was 15.5 µM (active) and 15.3 µM (active).

Consider `CCCN1CCC[C@@H]2Cc3[nH]ncc3C[C@H]21`, for which the Potency result is “inactive”.

As to `CC(=O)[C@H]1CC[C@H]2[C@@H]3CC[C@H]4C[C@](C)(O)CC[C@]4(C)[C@H]3CC[C@]12C`, the Potency result was “inactive”.

As for `Oc1cc(Cl)ccc1Oc1ccc(Cl)cc1Cl`, the Potency is 40.9 µM (active).

On to `N[C@@H](Cc1ccc(Oc2cc(I)c(O)c(I)c2)c(I)c1)C(=O)O`, for which the Potency entry was “inactive”.

For the compound `Clc1cccc(N2CCNCC2)c1`, the Potency result is “inactive”.

As for `C#CCN(C)[C@H](C)Cc1ccccc1`, the Potency entry was “inactive”.

In the case of `CC(C)(C)NCC(O)c1cc(Cl)c(N)c(Cl)c1` (configuration not stated), the Potency result is “inactive”.

As for `CC[C@@H](CO)NC(=O)[C@@H]1C=C2c3cccc4[nH]cc(c34)C[C@H]2N(C)C1`, the Potency result is “inactive”.

Regarding `NP(N)(=O)NC(=O)c1ccc(F)cc1`, the Potency result was “inactive”.

In the case of `CCN(CC)CCOC(=O)C(O)(c1ccccc1)c1ccccc1`, the Potency entry was “inactive”.

`Cc1cccc(C)c1NC(=O)CN1CCCC1=O`: the Potency entry is “inactive”.

As for `CN1C(=S)CN=C(c2ccccc2)c2cc(Cl)ccc21`, the Potency result was “inactive”.

Take `N[C@@H]1C[C@H]1c1ccccc1`: the Potency entry was “inactive”.

As to `CC[N+](CC)(CC)CC`, the Potency result is “inactive”.

On to `Fc1ccc(C(OCCN2CCN(CCCc3ccccc3)CC2)c2ccc(F)cc2)cc1`, for which the Potency was 21.7 µM (active) and 24.6 µM (active).

As to `CCCC1CCCCN1` (configuration not stated), the Potency result was “inactive”.

Turning to `C#CCOC(C(=O)OCCN(C)C)(c1ccccc1)c1ccccc1`, the Potency entry is “inactive”.

Regarding `CN(C)CCc1ccc(O)cc1`, the Potency result was “inactive”.

As to `CCN(C(C)=O)c1cccc(-c2ccnc3c(C#N)cnn23)c1`, the Potency result is “inactive”.

Consider `CC(=O)Nc1cc([As](=O)(O)O)ccc1O`, for which the Potency entry is “inactive”.

Take `NCC1(CC(=O)O)CCCCC1`: the Potency result is “inactive”.

The next test in a line: qHTS of pediatric cancer cell lines to identify multiple opportunities for drug repurposing: Primary screen for NB-EBc1 cells (AID 1347095). As to conditions: NB-EBc1 neuroblastoma viability, CellTiter-Glo luminescence, 48 h; series mostly up to 46 µM. Summed up:
as §1
As for `NN=C(N)N`, the Potency entry is “inactive”.

With `CN1CCN(C(=O)O[C@H]2c3nccnc3C(=O)N2c2ccc(Cl)cn2)CC1`, the Potency result was “inactive”.

As for `CC1NCCOC1c1ccccc1` (configuration not stated), the Potency entry is “inactive”.

Turning to `CC(C)=CC1C(C(=O)OCc2cccc(Oc3ccccc3)c2)C1(C)C` (configuration not stated), the Potency result was “inactive”.

`NCCc1cc(O)c(O)cc1O`: the Potency entry was “inactive”.

Regarding `CCN(CC)C(=O)N[C@@H]1C=C2c3cccc4[nH]cc(c34)C[C@@H]2N(C)C1`, the Potency entry is “inactive”.

Turning to `CCCC(C)(COC(N)=O)COC(=O)NC(C)C` (configuration not stated), the Potency entry is “inactive”.

With `O=[N+]([O-])c1cc([As](=O)(O)O)ccc1O`, the Potency result was “inactive”.

For `COc1ccc(C(=O)c2c(C)n(CCN3CCOCC3)c3ccccc23)cc1`, the Potency result was “inactive”.

Regarding `CCC(C(N)=O)N1CCCC1=O` (configuration not stated), the Potency result was “inactive”.

Take `C=C1CC[C@@]2(O)[C@H]3Cc4ccc(O)c5c4[C@@]2(CCN3CC2CC2)[C@H]1O5`: the Potency entry is “inactive”.

For `Nc1ccncc1`, the Potency result was “inactive”.

Regarding `CC(C)NCC(O)c1ccccc1Cl` (configuration not stated), the Potency result was “inactive”.

In the case of `CCCN1CCC[C@@H]2Cc3nc(N)ncc3C[C@H]21`, the Potency result was “inactive”.

With `N[C@@H](Cc1ccc(N(CCCl)CCCl)cc1)C(=O)O`, the Potency is 3.76 µM (active) and 235 nM (active).

`CCCN1CCC[C@@H]2Cc3[nH]ncc3C[C@H]21`: the Potency result is “inactive”.

In the case of `CC(=O)[C@H]1CC[C@H]2[C@@H]3CC[C@H]4C[C@](C)(O)CC[C@]4(C)[C@H]3CC[C@]12C`, the Potency entry is “inactive”.

On to `Oc1cc(Cl)ccc1Oc1ccc(Cl)cc1Cl`, for which the Potency is 4.95 µM (active).

In the case of `N[C@@H](Cc1ccc(Oc2cc(I)c(O)c(I)c2)c(I)c1)C(=O)O`, the Potency result was “inactive”.

As to `Clc1cccc(N2CCNCC2)c1`, the Potency entry was “inactive”.

On to `C#CCN(C)[C@H](C)Cc1ccccc1`, for which the Potency result is “inactive”.

For `CC(C)(C)NCC(O)c1cc(Cl)c(N)c(Cl)c1` (configuration not stated), the Potency entry was “inactive”.

Consider `CC[C@@H](CO)NC(=O)[C@@H]1C=C2c3cccc4[nH]cc(c34)C[C@H]2N(C)C1`, for which the Potency entry is “inactive”.

On to `NP(N)(=O)NC(=O)c1ccc(F)cc1`, for which the Potency entry was “inactive”.

Take `CCN(CC)CCOC(=O)C(O)(c1ccccc1)c1ccccc1`: the Potency result is “inactive”.

As to `Cc1cccc(C)c1NC(=O)CN1CCCC1=O`, the Potency result is “inactive”.

Consider `CN1C(=S)CN=C(c2ccccc2)c2cc(Cl)ccc21`, for which the Potency entry was “inactive”.

As to `N[C@@H]1C[C@H]1c1ccccc1`, the Potency entry was “inactive”.

In the case of `CC[N+](CC)(CC)CC`, the Potency entry is “inactive”.

For `Fc1ccc(C(OCCN2CCN(CCCc3ccccc3)CC2)c2ccc(F)cc2)cc1`, the Potency was 23.7 µM (active).

For `CCCC1CCCCN1` (configuration not stated), the Potency result is “inactive”.

As for `C#CCOC(C(=O)OCCN(C)C)(c1ccccc1)c1ccccc1`, the Potency result is “inactive”.

`CN(C)CCc1ccc(O)cc1`: the Potency result was “inactive”.

For `CCN(C(C)=O)c1cccc(-c2ccnc3c(C#N)cnn23)c1`, the Potency entry is “inactive”.

Regarding `CC(=O)Nc1cc([As](=O)(O)O)ccc1O`, the Potency result was “inactive”.

Consider `NCC1(CC(=O)O)CCCCC1`, for which the Potency result is “inactive”.
